The source of these data is PubChem BioAssay (EPA / NIEHS).

The structures appear in SMILES notation. Calls of active or inactive are those of the source. Rule for the calls: active = hit-call score of the fitted dose curve at least 0.9, where 1 is the maximum; inactive = score below 0.9.

Read-out in the experiment: C-C motif chemokine 2 (Homo sapiens) (UniProt P13500)
Nature of the experiment: BSK_KF3CT_MCP1: BioMAP Diversity Plus: KF3CT Assay for Monocyte Chemoattractant Protein 1 (MCP1/CCL2) Biomarker Activity (AID 2283073). To be noted: primary human keratinocytes with fibroblasts; actives raise or lower the signal. How it is done: BSK_KF3CT is a cell-based, multiplexed-readout assay that uses keratinocytes and foreskin fibroblasts, a human skin primary cell co-culture, with measurements taken at 24 hours after chemical dosing in a 96-well plate.BSK_KF3CT_MCP1 is an assay component measured in the BSK_KF3CT assay. It measures MCP-1 antibody related to regulation of gene expression using ELISA technology.Data from the assay component BSK_KF3CT_MCP1 was analyzed into 1 assay endpoint. This assay endpoint, BSK_KF3CT_MCP1, was analyzed with bidirectional fitting relative to DMSO as the negative control and baseline of activity. Using a type of binding reporter, gain or loss-of-signal activity can be used to understand changes in the signaling as they relate to the gene CCL2. Furthermore, this assay endpoint can be referred to as a primary readout, because this assay has produced multiple assay endpoints where this one serves a signaling function. To generalize the intended target to other relatable targets, this assay endpoint is annotated to the cytokine intended target family, where the subfamily is chemotactic factor.
The levels of cell surface (or secreted, indicated by the prefix "s") biomarker endpoints were measured by ELISA. Overt cytotoxicity to cells in confluent adherent cultures (all systems other than the BT system) was assessed by measuring total protein levels using sulforhodamine B (SRB) staining in parallel cultures at the time of biomarker measurements, indicated as SRB endpoints. For proliferation assays for adherent cell types, individual cell types are cultured at sub-confluence and relative cell numbers quantified by SRB staining at time points optimized for each system (48 h: 3C and CASM3C systems; 72 h: BT and HDF3CGF systems; 96 h: SAg system). SRB was performed by staining cells with 0.1% SRB after fixation with 10% TCA and reading wells at 560 nm.Viability and proliferation of PBMC (T cells) was quantified by Alamar Blue reduction for the SAg and BT systems. For PBMC viability (referred to as PBMC Cytotoxicity within the assay endpoint names), cells were plated (75,000/well in a 96-well plate) and then chemical samples added for 1 h before addition of activators, SEB and TSST-1 (20 ng/mL final concentration each). Cells were incubated for 90 h. Then, Alamar Blue (20 uL/well) (Invitrogen, Cat DAL1100) was added for 6 h, and the plates were read with a fluorescence microplate reader at 546/580 nm (excitation/emission). For PBMC proliferation, cells were plated and activated as above but incubated for only 16 h prior to addition of Alamar Blue. Plates were read after 6 h.
Regarding `NCC(F)(F)C(F)(F)C(F)(F)C(F)(F)F`, the outcome was inactive.
Still for that read-out and setting: the same measure for `Nc1ccn([C@@H]2O[C@H](CO)[C@@H](O)[C@@H]2O)c(=O)n1`: “inactive”; for `FC(F)(F)COC(OCC(F)(F)F)OCC(F)(F)F`: “inactive”.
In the case of `CCCCCCCCN(C)C`, the result was inactive.
On to `O=C(O)c1cccc(C(=O)O)c1`, for which the AC50 was 0.323 µM (active).
On to `CC[C@H](C)C(=O)O[C@H]1C[C@H](O)C=C2C=C[C@H](C)[C@H](CC[C@@H](O)C[C@@H](O)CC(=O)O)[C@H]21`, for which the result was inactive.
Still for that read-out and setting: the entry for `CCCCCCCC1CCC(=O)O1` (stereo not given) is “inactive”.
The same measure, in the same setting: the entry for `O=C(O)[C@H](O)[C@@H](O)C(=O)O` is “inactive”; for `CC(C)c1nnc2ccc(-c3ocnc3-c3cc(F)ccc3F)cn12` it is “inactive”; for `O=C(O)c1ccc2c(c1)nc(C(=O)NC1CCN(C3CC3)CC1)n2Cc1cc(-c2ccc(Cl)s2)on1` it is “inactive”.
On the same count and under the same terms, the same measure for `CCCC(CCC)C(=O)O`: “inactive”.
As to `C=CCc1cc(S(=O)(=O)c2ccc(O)c(CC=C)c2)ccc1O`, the AC50 was 24.4 µM (active).
Take `CNC(C)=O`: the outcome was inactive.
Take `CCN(CC)C(=S)SSC(=S)N(CC)CC`: the AC50 was 10.5 µM (active).
In the case of `COS(C)(=O)=O`, the result was inactive.
On the same count and under the same terms, the same measure for `S=P(N1CC1)(N1CC1)N1CC1`: “inactive”; for `CCCOc1ccc(S(=O)(=O)N2CCN(CC)CC2)cc1-c1nc2c(CC)n(Cc3ccccn3)nc2c(=O)[nH]1`: “inactive”.
Still for that read-out and setting: the entry for `FC(F)(F)C(F)(F)C(F)(F)C(F)(F)C(F)(F)C(F)(F)I` is “inactive”; for `OCc1ccccc1` it is “inactive”.
On the same count and under the same terms, the entry for `c1ccc(C(O[C@@H]2CCCN(CCc3ccc4c(c3)OCO4)C2)c2ccccc2)cc1` is “inactive”; for `O=C(NO)C1(NS(=O)(=O)c2ccc(Oc3ccc(F)cc3)cc2)CCOCC1` it is “inactive”.
Take `OC[C@H]1O[C@@H]2O[C@H]3[C@H](O)[C@@H](O)[C@@H](O[C@H]4[C@H](O)[C@@H](O)[C@@H](O[C@H]5[C@H](O)[C@@H](O)[C@@H](O[C@H]6[C@H](O)[C@@H](O)[C@@H](O[C@H]7[C@H](O)[C@@H](O)[C@@H](O[C@H]1[C@H](O)[C@H]2O)O[C@@H]7CO)O[C@@H]6CO)O[C@@H]5CO)O[C@@H]4CO)O[C@@H]3CO`: the outcome was inactive.
The same measure, in the same setting: the entry for `O=S(=O)(O)CCC(F)(F)C(F)(F)C(F)(F)C(F)(F)C(F)(F)C(F)(F)F` is “inactive”; for `NC(=O)N(O)[C@@H]1COc2cc(OCc3ccccc3)ccc21` it is “inactive”.
The same measure, in the same setting: the entry for `CC1(C)C(=O)N(Cl)C(=O)N1Cl` is “inactive”; for `FC(F)C(F)(F)COCC1CO1` (stereo not given) it is “inactive”.
Same read-out and setting: the same measure for `Cc1ncc([C@@H](CCCCCCc2ccc3c(n2)NCCC3)CC(=O)O)cn1`: “inactive”; for `OCCOCCOCCO`: “inactive”.
Regarding `C[C@]12C=CC(=O)C=C1CC[C@H]1[C@@H]3C[C@@H](O)[C@](O)(C(=O)CO)[C@@]3(C)C[C@H](O)[C@@]12F`, the outcome was inactive.
Take `CC(=O)c1ccccc1`: the outcome was inactive.
Turning to `CCCCCCCCCCCCCCO`, the result was inactive.
Regarding `NC(N)=O`, the outcome was inactive.
Same read-out and setting: the same measure for `O=S(=O)(O)c1ccc(N=Nc2c(O)ccc3cc(S(=O)(=O)O)ccc23)cc1`: “inactive”; for `CCc1cccc(CC)c1N`: “inactive”; for `CCCCCCOC(=O)CC(CC(=O)OCCCCCC)(OC(=O)CCC)C(=O)OCCCCCC`: “inactive”.
Same read-out and setting: the entry for `Cc1nccn1-c1ccc(Sc2cccc(C3(C(N)=O)CCOCC3)c2)cc1` is “inactive”; for `CCOc1ccc2[nH]cc(C(=O)NCc3ccccc3)c(=O)c2n1` it is “inactive”.
Still for that read-out and setting: the same measure for `Cc1cccc(O)c1C`: “inactive”.
On to `CCCCCCCCCCCCCCCCOS(=O)(=O)O`, for which the AC50 was 16.8 µM (active).
Turning to `CCCCN1C(=O)[C@@H]([C@H](O)C2CCCCC2)NC(=O)C12CCN(Cc1ccc(Oc3ccc(C(=O)O)cc3)cc1)CC2`, the result was inactive.

One may read the AC50 as the concentration at which the activity in the assay is half-maximal.
